FLuc modulator: inhibits or activates purified firefly luciferase, miR-21 counter-screen; P08659; purified FLuc, Km substrates, luminescence inhibition; Potency, µM (doses to about 57.5 µM), usual class: inhibitors; actives 6.9% (n = 360,000); AID 588342; further: nearly all actives have a fitted effect of over 55% in size
Target sequence (P08659 whole entry, looked up): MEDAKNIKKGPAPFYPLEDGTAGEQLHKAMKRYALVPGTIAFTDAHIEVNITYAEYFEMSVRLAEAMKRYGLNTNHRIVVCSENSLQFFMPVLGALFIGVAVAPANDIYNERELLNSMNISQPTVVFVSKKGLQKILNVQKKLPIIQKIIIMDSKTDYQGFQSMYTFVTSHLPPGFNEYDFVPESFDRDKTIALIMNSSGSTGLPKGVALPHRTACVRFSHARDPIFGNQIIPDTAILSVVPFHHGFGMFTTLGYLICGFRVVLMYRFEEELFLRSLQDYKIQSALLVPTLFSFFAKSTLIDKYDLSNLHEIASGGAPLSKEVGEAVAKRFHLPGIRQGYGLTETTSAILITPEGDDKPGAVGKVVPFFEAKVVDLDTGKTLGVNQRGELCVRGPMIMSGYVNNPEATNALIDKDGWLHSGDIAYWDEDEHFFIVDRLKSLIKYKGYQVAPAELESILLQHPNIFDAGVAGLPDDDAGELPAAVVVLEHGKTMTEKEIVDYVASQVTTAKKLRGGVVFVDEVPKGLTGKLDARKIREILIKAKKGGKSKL
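Biochemical qHTS of compounds, final roughly 60 µM downward over six points, against 10 nM purified firefly luciferase using Km concentrations of substrates (10 uM D-luciferin, 10 uM ATP) in Tris acetate pH 7.5 buffer; luminescence output.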
ELG1 genotoxic: genotoxicity induction in ELG1-luciferase HEK293T cells | HEK293T ELG1-luciferase reporter, luminescence, 16 h | Potency, µM (titrated, usually from 46 µM), actives largely listed as activators | actives 1.3% (n = 330,000) | AID 504466; further: nearly all actives have a fitted effect of over 60% in size
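Step 1: seed 2,000 HEK293T ELG1-luciferase cells per well. Step 2: add compound or DMSO, incubate 16 hr at 37 °C. Step 3: ONE-Glo, 30 min at room temperature, read luminescence.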
Rab9 prom act: activates the Rab9 promoter; Huh7 Rab9 promoter-luciferase reporter, luminescence, 24 h; Potency, µM (series often up to 9.22 µM), usual class: activators; actives 2.8% (n = 320,000); further: nearly all actives have a fitted effect of over 60% in size
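Steps: seed 1500 Huh7 Rab9-luc cells per well, rest 2 h at 37 °C; add compound in DMSO; incubate 24 h; add luciferase reagent, 10 min ambient; read luminescence.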
ELG1 repair inh: inhibitors of ELG1-dependent DNA repair in HEK293T cells. HEK293T ELG1-luciferase reporter, luminescence, 16 h; DNA damage induced by 5-fluorouridine. AID 504467. actives 2.3% (n = 330,000). Potency, µM (titrated, usually from 46.1 µM), most hits filed as inhibitors; further: nearly all actives have a fitted effect of over 55% in size
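Step one: seed 2,000 cells per well. Step two: pin-transfer compound or DMSO alongside 5-fluorouridine. Step three: incubate 16 hr, 37 °C, 5% CO2. Step four: add ONE-Glo, wait 30 min, read luminescence.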
SMN2 splice up: enhancers of SMN2 splice variant expression | actives 2.8% (n = 210,000) | HEK293 SMN2-luciferase splicing reporter, luminescence, 30-36 h | Potency, µM (highest dose often 46.1 µM), usual class: activators; further: nearly all actives have a fitted effect of over 55% in size
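HEK293 cells carry an SMN2 […]–luciferase reporter in which exon 7 inclusion puts luciferase in frame. Cells were plated 10-12 h before compound addition, then incubated 30-36 h at 37C. ONE-Glo luminescence was read; sodium butyrate at 4.5 mM final served as control.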
NPC1 prom act: activates the NPC1 promoter; Huh7 NPC1 promoter luciferase reporter, 24 h; Potency, µM (series often up to 9.22 µM), hits mostly activators; actives 2.4% (n = 320,000); AID 485313; further: nearly all actives have a fitted effect of over 60% in size
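Cells: Huh7 expressing luciferase under the NPC1 promoter, 1500/well. Seeded 2 h, compound added, incubated 24 h at 37 °C. Luciferase reagent, 10 min ambient, then luminescence.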
Hits are given with their value; i = inactive; ? = inconclusive; nt = not tested or not shown; [ ] = remark or other dose. An excerpt weighted towards active compounds, which were near 9.2% of everything screened. The call rests on the fitted dose curve; in most records, active means well fitted curve in the direction sought with a large enough effect; inconclusive means small, poorly fitted or top-dose-only effect, or another doubt; inactive means no such curve, though single readings can be large; an effect the other way counts as inactive or inconclusive.

SMILES	FLuc modulator	ELG1 genotoxic	Rab9 prom act	ELG1 repair inh	SMN2 splice up	NPC1 prom act
CSc1ccc(CCNC(=O)CCc2c(C)nc3c(-c4ccccc4)c(C)nn3c2C)cc1	i	nt	nt	nt	i	nt
Cc1cccc(NC(=O)c2ccc(N3CCCCC3)c([N+](=O)[O-])c2)n1	4.78µM	?	2µM	?	6.31µM	2.82µM
O=C(Nc1ccc(SC(F)F)cc1)c1cc(-c2cccs2)on1	i	nt	nt	nt	nt	nt
Cc1ccccc1NC(=O)Cc1c(O)c2ccccc2[nH]c1=O	i	i	i	i	i	i
CCOC(=O)c1c(C)[nH]c(C(=O)COC(=O)C2CC2)c1C	9.5µM	?	i	?	nt	i
Cn1cc(CCC(=O)NC2CC(C)(C)Cc3c2cnn3-c2ccc(F)cc2)cn1 (stereo not drawn)	i	i	i	i	nt	i
CC(C)(C)c1cc(C(=O)N/N=C/c2ccco2)n[nH]1	13µM	i	?	?	?	?
CCN(C(=O)CSc1nc(-c2ccccc2)no1)c1cccc(C)c1	i	nt	nt	nt	i	nt
Cc1ccccc1C(=O)N1CCC(C(=O)NCCc2ccc(S(N)(=O)=O)cc2)CC1	i	i	i	i	nt	i
Cc1c(C)c2cccnc2c2ncccc12	?	i	i	?	nt	i
O=C(COC(=O)c1c2c(nc3ccccc13)/C(=C\c1cccs1)CCC2)Nc1ccccc1	i	i	i	15µM	i	i
Brc1ccc(C=Nc2ccc(Nc3ccccc3)cc2)s1	24µM	i	i	?	i	i
N#Cc1c(N2CCCC2)nc(N)c2c(N)nc(N3CCCC3)cc12	?	i	?	?	11µM	i
CN(C)CCCN(C(=O)c1ccc(S(=O)(=O)N2CCOCC2)cc1)c1nc2ccc(F)cc2s1	i	i	i	?	nt	i
O=C(C1CCCN(Cc2ccc(Br)cc2)C1)N1CCCCC1 (stereo not drawn)	i	i	i	?	nt	i
CCc1nc2ccccc2[nH]1	i	i	i	i	i	i
CC(=O)Nc1ccc(N=Nc2ccccc2)cc1	6.01µM	10.3µM	2.82µM	?	10µM	2.82µM
Cc1ccc(C)c(N(CC(=O)Nc2ccc(-c3nc4ccc(C)cc4s3)cc2)S(C)(=O)=O)c1	i	i	i	i	i	i
Cc1ccc(-n2nnc(-c3cnc4ccccc4c3)n2)cc1	0.43µM	1.6µM	0.32µM	?	nt	0.89µM
COc1cc(/C=N/NC(=O)c2cc(C34CC5CC(CC(C5)C3)C4)[nH]n2)ccc1O	13µM	?	i	i	i	i
COc1ccc(CCC(=O)NCc2nc3cccnc3n2Cc2ccc(C)cc2)cc1	i	nt	nt	nt	nt	nt
Cc1ccc2c(c1)C(c1ccc(F)cc1)N(C(=O)c1ccc(OC(C)C)cc1)CC(=O)N2 (stereo not drawn)	i	nt	nt	nt	i	nt
CCc1ccc(CN(Cc2ccco2)c2cnc(S(C)(=O)=O)nc2C(=O)Nc2cccc(C)c2)cc1	i	nt	nt	nt	nt	nt
Cc1ccc2c(CC(=O)Nc3ccc(S(=O)(=O)N4CCCCC4C)cc3)coc2c1C (stereo not drawn)	i	nt	nt	nt	i	nt
COc1cccc(/C=C/C(=O)OCC(=O)NC(=O)NC2CCCCC2)c1	i	i	i	i	nt	i
SMILES	FLuc modulator	ELG1 genotoxic	Rab9 prom act	ELG1 repair inh	SMN2 splice up	NPC1 prom act
COc1cc(/C=N/NC(=O)C(=O)/C=C2\NC3(CCCC3)Cc3ccccc32)ccc1O	i	i	i	23µM	?	i
C(=C\n1nnc2ccccc21)/c1ccccn1	4.3µM	?	1.1µM	?	nt	2µM
O=C(O)C(=O)/C=C(\O)c1ccc(Br)cc1	nt	nt	nt	nt	i[9.22 µM]	nt
COc1ccc2cc(-c3nc4ccc(C(=O)O)cc4[nH]3)c(=O)oc2c1	0.12µM	nt	nt	nt	nt	nt
O=C(N/N=C/c1cccs1)c1ccc2ncccc2c1	?	i	i	?	i	i
COc1cccc(CNC(=O)c2cc3oc4ccccc4c3n2C)c1OC	?	i	i	?	15.8µM	i
CCOc1ccc(/C=N/NC(=O)c2cc(-c3ccccc3)nc3ccccc23)cc1O	15µM	i	i	i	nt	i
COc1ccc2nc(N(Cc3cccnc3)C(=O)c3ccco3)sc2c1	17µM	nt	nt	nt	nt	nt
COc1ccc2[nH]c(=O)c(CN(CC3CCCO3)C(=S)Nc3ccccc3)cc2c1 (stereo not drawn)	i	i	i	i	nt	i
COc1ccc2c(=O)c(Oc3ccc(C(=O)O)cc3)c(C(F)(F)F)oc2c1	?	?	?	?	2.5µM	?
O=C(COc1ccc(Cl)cc1)Nc1ccccc1C(=O)OCc1cc(=O)n2ccsc2n1	i	nt	nt	nt	nt	nt
O=C(Nc1ccccc1)Nc1cccc(-c2cn3cccnc3n2)c1	9.5µM	i	?	i	i	i
Cc1cc(C)cc(Nc2ncnc3c2nc2n3CCCC2)c1	i	nt	nt	nt	nt	nt
Nc1n[nH]c(-c2ccc(F)cc2)n1	i	i	i	i	i	i
O=C(Nc1ccccn1)c1ccc(Br)s1	11µM	?	4µM	?	nt	1.8µM
Cc1ccc(SCc2nc(-c3ccncc3)no2)cc1	i[2.3 µM]	i	i	i	i	i
COc1ccc(S[C@@H](CCN2CC[C@H](NC(=O)OCc3ccccc3)CCC2=O)c2ccccc2)cc1	nt	i	nt	18µM	nt	nt
O=C(Nc1ccc(Cl)cn1)c1cccc(F)c1	11µM	?	?	?	16µM	?
O=C(Nc1nc2ccccc2s1)c1ccc(OCC2CCCO2)cc1 (stereo not drawn)	0.76µM	?	0.4µM	?	nt	3.2µM
Cc1ccc(NC(=O)COc2ccc3oc4c(c3c2)CCCC4)cc1C	i	nt	nt	nt	i	nt
CC(=C/c1ccco1)/C=N/NC(=O)c1ccncc1	17µM	i	i	i	nt	i
O=C(Nc1ccc2nsnc2c1)N1CCCCC1	?	?	i	?	i	i
CC(=O)N1N=C2c3ccccc3CCC2C1c1cccs1 (stereo not drawn)	i	i	i	i	nt	i
COCCCNC(=O)c1oc2c(c1C)-c1nn(Cc3ccccc3Cl)cc1CC2	i	nt	nt	nt	nt	nt
Cc1csc(NC(=O)c2cccs2)n1	?	?	?	?	11µM	?
SMILES	FLuc modulator	ELG1 genotoxic	Rab9 prom act	ELG1 repair inh	SMN2 splice up	NPC1 prom act
O=C(CSc1cn(Cc2ccccc2)c2ccccc12)N1CCOCC1	23.9µM	18.4µM	i	?	12.6µM	?
O=C(CCN1C(=O)S/C(=C/c2ccccc2)C1=O)Nc1ccc(C(=O)O)c(O)c1	2.4µM	i	i	i	nt	i
CC1=NC(=O)C(N=Nc2ccccc2C(=O)O)N1c1ccccc1 (stereo not drawn)	15µM	i	i	i	i	i
O=C(N/N=C/c1ccccn1)c1cc(-c2ccc3ccccc3c2)n[nH]1	7.57µM	i	i	?	i	i
Cc1cc(C)c2c(N)c(C(=O)N/N=C/c3cccnc3)sc2n1	?	i	?	?	nt	?
CC[C@@]1(C(=O)OC)N[C@H](CN(C)C(=O)COc2ccccc2)[C@@H]2C(=O)N(C)C(=O)[C@@H]21	nt	i	nt	i	nt	nt
CC(=O)c1ccc(NC(=O)c2ccc3c(=O)n4c(nc3c2)CCCCC4)cc1	i	i	i	?	nt	i
